We go through 15 sequences from the supplement of paper PMC6555819.

What all share (test): PBM binding z-score (relative to random genomic background probes); higher = stronger binding; sequences stand for … in GC…GCGATTGACAGCGTAGAATGAAGG
The test system of experiment [1] is RARb homodimer (NR concentration 270 nM). The method in brief:
(§1)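 For binding z-scores, the reference was random background probes on custom Agilent 4×180K protein-binding microarrays. These arrays were incubated 1 h with ligand-free nuclear receptor dimers in PBS pH 7.4, 2% milk, 0.02% Triton X-100, 1 mM DTT, 0.2 mg/mL BSA and 0.4 mg/ml salmon testes DNA. Fluorescence was scanned after antibody detection of each partner (one per run) and regression-normalized.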

The subject of experiment [2] is RARg:RXRa (NR concentration 270 nM, RXRa partner concentration 90 nM). The method in brief: as §1
Experiment [3] relates to RARg homodimer (NR concentration 270 nM). The essentials:
as §1

Experiment [4] has as its system RXRa DBDmut IVT, anti-RXR (DBD mutation: RXRa K156A/R161A, NR concentration 90 nM). The method in brief:
as §1

The subject of experiment [5] is RXRa homodimer (NR concentration 180 nM). The method in brief:
as §1

Experiment [6] concerns THRa:RXRa (NR concentration 90 nM, RXRa partner concentration 90 nM). The essentials:
as §1

Experiment [7] deals with THRa homodimer (NR concentration 90 nM). The essentials:
as §1

For experiment [8], the system named is VDR homodimer (NR concentration 270 nM). The essentials:
as §1

Take ATCGAAAGGTCGTGAGGGGAGTATACAGAAAGGC: the PBM binding z-score came out at 2.78 in experiment [1]; 4.4 in experiment [2]; 3.89 in experiment [3]; 1.72 in experiment [4]; 5.16 in experiment [5]; 2.72 in experiment [6]. In addition, the PBM binding z-score amounted to 0.843 in experiment [7] and 1.42 in experiment [8].

Regarding GATACAGGATCAGCTAGAGGCCAGAGTATGGAAA, the PBM binding z-score in experiment [1] was -0.0727; in experiment [2] it was 1.16; in experiment [3], 0.363; in experiment [4], -0.823; in experiment [5] it was 0.154; in experiment [6], -0.0869. The PBM binding z-score in experiment [7] was -1; in experiment [8], -0.773.

For the sequence GGAACGAGGGCAAAGTGGATAGCATCTGTCGACG, the PBM binding z-score is 1.05 in experiment [1]; 1.54 in experiment [2]; 1.53 in experiment [3]; 2.28 in experiment [4]; 1.21 in experiment [5]; 0.965 in experiment [6]. Besides, the PBM binding z-score in experiment [7] was -0.332; in experiment [8] it was 1.01.

As for GCTTGTAGATCAAGGTGAAGAAAGACTAAGCTAA, the PBM binding z-score is -0.485 in experiment [1]; -0.139 in experiment [2]; -0.0485 in experiment [3]; -0.298 in experiment [4]; -0.15 in experiment [5]; 1.04 in experiment [6]. Also, the PBM binding z-score in experiment [7] was 0.0567; in experiment [8], -0.307.

In the case of CCTATTTGGTCAAGGTCACACACGCTATAGGTAC, the PBM binding z-score in experiment [1] was 4.51; in experiment [2] it was 4.63; in experiment [3] it was 4.57; in experiment [4], 2.35; in experiment [5], 4.55; in experiment [6], 4.2. Further, the PBM binding z-score in experiment [7] worked out at 4.49; in experiment [8] it was 3.03.

For GTTTGTAGATCAAGGTTAAGAAAGACTAAGCTAA, the PBM binding z-score was 0.79 in experiment [1]; 0.774 in experiment [2]; 0.839 in experiment [3]; 0.638 in experiment [4]; 0.913 in experiment [5]; 1.44 in experiment [6]. The PBM binding z-score in experiment [7] worked out at 0.453; in experiment [8], 0.645.

For AGCCAAAGTTCACTAGGTAACGTAAGATTCAGCT, the PBM binding z-score worked out at 3.85 in experiment [1]; 4.99 in experiment [2]; 5.83 in experiment [3]; 4.29 in experiment [4]; 3.74 in experiment [5]; 1.91 in experiment [6]. Further, the results for the PBM binding z-score in experiment [7] and in experiment [8] were -0.25 and 3.46, respectively.

Take AGAACGAGGGCACGCTGAGTTGCTAGCAGAGTAG: the PBM binding z-score in experiment [1] stood at 0.875; in experiment [2], 1.48; in experiment [3], 1.95; in experiment [4], 1.69; in experiment [5], 1.1; in experiment [6], 1.51. Further, the PBM binding z-score in experiment [7] was -0.328; in experiment [8] it was 1.42.

Regarding CAAACTAGGTCATAGAGGTCAAAGTCCGTGCGTA, the PBM binding z-score is 5.51 in experiment [1]; 6.95 in experiment [2]; 7.46 in experiment [3]; 3.57 in experiment [4]; 7.64 in experiment [5]; 4.64 in experiment [6]. For the same sequence, the PBM binding z-score was 2.63 in experiment [7] and 7.04 in experiment [8].

For GCTAGCAGACCATTTGGGTCACTCAATGACGGGC, the PBM binding z-score in experiment [1] was 1.42; in experiment [2] it was 0.72; in experiment [3], 0.826; in experiment [4], -0.303; in experiment [5], 0.514; in experiment [6], 1.38. Further, the PBM binding z-score in experiment [7] was 0.434; in experiment [8], -0.19.

Take TCATATAGGCAAAAGGTGAAAGTCGGTGTGGTAA: the PBM binding z-score came to 1.81 in experiment [1]; 1.45 in experiment [2]; 0.567 in experiment [3]; 1.45 in experiment [4]; 2.12 in experiment [5]; 1.24 in experiment [6]. Besides, the PBM binding z-score in experiment [7] worked out at 0.0725; in experiment [8], 0.163.

On to TCTATTAGTTAATTAGGGCAACCGAAACAGCGGA, for which the PBM binding z-score in experiment [1] stood at 0.756; in experiment [2] it was 0.526; in experiment [3], 0.551; in experiment [4] it was 1.16; in experiment [5] it was 0.875; in experiment [6], 1.05. In addition, the PBM binding z-score was 0.627 in experiment [7] and 0.625 in experiment [8].

Consider AGAACGAGGGCATGCTGAGTTGATAGCAGAGTAG, for which the PBM binding z-score was 0.498 in experiment [1]; 1.33 in experiment [2]; 1.34 in experiment [3]; 2.24 in experiment [4]; 0.92 in experiment [5]; 1.2 in experiment [6]. Also, the PBM binding z-score was -0.497 in experiment [7] and 1.74 in experiment [8].

Turning to CCTTACGGGTCACGAGGTTATAGCCCGACGAGCG, the PBM binding z-score in experiment [1] is 4.11; in experiment [2] it was 6.07; in experiment [3] it was 5.36; in experiment [4] it was 1.81; in experiment [5] it was 6.74; in experiment [6] it was 3.65. Moreover, the PBM binding z-score in experiment [7] was determined as 1.07; in experiment [8], 2.03.

As for TGAATGAGGTTATAAGATCAGGTAACGTTGCAAA, the PBM binding z-score in experiment [1] came out at 0.391; in experiment [2], 1.41; in experiment [3], 1.13; in experiment [4] it was 0.758; in experiment [5] it was 1.87; in experiment [6], 2.61. For the same sequence, the PBM binding z-score in experiment [7] was 1.06; in experiment [8] it was 0.507.
